Test results taken from the supplement of paper PMC4466140.

B1: unnamed (peptide)
chain: PIVPSSPAPPLPLSG

Target: AgAbp1
Test: SPOT peptide array binding signal intensity (averaged, normalized) (arbitrary units (background-subtracted, floor 0; scale differs between SH3 domains)); higher = stronger binding of the SH3 domain to the peptide
Outline: (§1)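 Binding signal refers to normalized, background-subtracted spot intensity averaged over replicates, expressed in arbitrary units that differ between domains. GST-fused SH3 domains from four yeast species were incubated at 10 μg/ml overnight at 4°C on cellulose membranes of synthetic 15-mer peptides with cysteines replaced by serines. Bound protein was detected with anti-GST antibody, an HRP anti-mouse secondary and luminol, and quantified with Genespotter.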

Binder	SPOT peptide array binding signal intensity
B1	≤ 0

Target: AgBbc1
Test: as above
Outline: as §1

Binder	SPOT peptide array binding signal intensity
B1	≤ 0

Target: AgBem1-D1
Test: as above
Outline: as §1

Binder	SPOT peptide array binding signal intensity
B1	≤ 0

Target: AgBzz1-D1
Test: as above
Outline: as §1

Binder	SPOT peptide array binding signal intensity
B1	≤ 0

Target: AgBzz1-D2
Test: as above
Outline: as §1

Binder	SPOT peptide array binding signal intensity
B1	≤ 0

Target: AgCyk3
Test: as above
Outline: as §1

Binder	SPOT peptide array binding signal intensity
B1	≤ 0

Target: AgFus1
Test: as above
Outline: as §1

Binder	SPOT peptide array binding signal intensity
B1	≤ 0

Target: AgHof1
Test: as above
Outline: as §1

Binder	SPOT peptide array binding signal intensity
B1	≤ 0

Target: AgHse1
Test: as above
Outline: as §1

Binder	SPOT peptide array binding signal intensity
B1	13.5

Target: AgLsb1
Test: as above
Outline: as §1

Binder	SPOT peptide array binding signal intensity
B1	≤ 0

Target: AgLsb4
Test: as above
Outline: as §1

Binder	SPOT peptide array binding signal intensity
B1	≤ 0

Target: AgMyo5
Test: as above
Outline: as §1

Binder	SPOT peptide array binding signal intensity
B1	3230

Target: AgNbp2
Test: as above
Outline: as §1

Binder	SPOT peptide array binding signal intensity
B1	≤ 0

Target: AgRvs167
Test: as above
Outline: as §1

Binder	SPOT peptide array binding signal intensity
B1	≤ 0

Target: AgSho1
Test: as above
Outline: as §1

Binder	SPOT peptide array binding signal intensity
B1	≤ 0

Target: AgSla1-D1-D2
Test: as above
Outline: as §1

Binder	SPOT peptide array binding signal intensity
B1	7

Target: AgSla1-D3
Test: as above
Outline: as §1

Binder	SPOT peptide array binding signal intensity
B1	≤ 0

Target: CaAbp1-D1
Test: as above
Outline: as §1

Binder	SPOT peptide array binding signal intensity
B1	≤ 0

Target: CaAbp1-D2
Test: as above
Outline: as §1

Binder	SPOT peptide array binding signal intensity
B1	≤ 0

Target: CaBbc1
Test: as above
Outline: as §1

Binder	SPOT peptide array binding signal intensity
B1	≤ 0

Target: CaBem1-D1
Test: as above
Outline: as §1

Binder	SPOT peptide array binding signal intensity
B1	≤ 0

Target: CaBzz1-D1
Test: as above
Outline: as §1

Binder	SPOT peptide array binding signal intensity
B1	19

Target: CaBzz1-D2
Test: as above
Outline: as §1

Binder	SPOT peptide array binding signal intensity
B1	11.2

Target: CaCyk3
Test: as above
Outline: as §1

Binder	SPOT peptide array binding signal intensity
B1	≤ 0

Target: CaFus1
Test: as above
Outline: as §1

Binder	SPOT peptide array binding signal intensity
B1	14.5

Target: CaHof1
Test: as above
Outline: as §1

Binder	SPOT peptide array binding signal intensity
B1	≤ 0

Target: CaHse1
Test: as above
Outline: as §1

Binder	SPOT peptide array binding signal intensity
B1	≤ 0

Target: CaLsb1
Test: as above
Outline: as §1

Binder	SPOT peptide array binding signal intensity
B1	≤ 0

Target: CaLsb4
Test: as above
Outline: as §1

Binder	SPOT peptide array binding signal intensity
B1	≤ 0

Target: CaMyo5
Test: as above
Outline: as §1

Binder	SPOT peptide array binding signal intensity
B1	611

Target: CaNbp2
Test: as above
Outline: as §1

Binder	SPOT peptide array binding signal intensity
B1	4.5

Target: CaRvs167
Test: as above
Outline: as §1

Binder	SPOT peptide array binding signal intensity
B1	≤ 0

Target: CaRvs167-3
Test: as above
Outline: as §1

Binder	SPOT peptide array binding signal intensity
B1	1

Target: CaSho1
Test: as above
Outline: as §1

Binder	SPOT peptide array binding signal intensity
B1	≤ 0

Target: CaSla1-D1-D2
Test: as above
Outline: as §1

Binder	SPOT peptide array binding signal intensity
B1	0.5

Target: CaSla1-D3
Test: as above
Outline: as §1

Binder	SPOT peptide array binding signal intensity
B1	≤ 0

Target: ScAbp1
Test: as above
Outline: as §1

Binder	SPOT peptide array binding signal intensity
B1	≤ 0

Target: ScBbc1
Test: as above
Outline: as §1

Binder	SPOT peptide array binding signal intensity
B1	≤ 0

Target: ScBem1-D1
Test: as above
Outline: as §1

Binder	SPOT peptide array binding signal intensity
B1	≤ 0

Target: ScBzz1-D1
Test: as above
Outline: as §1

Binder	SPOT peptide array binding signal intensity
B1	7.5

Target: ScBzz1-D2
Test: as above
Outline: as §1

Binder	SPOT peptide array binding signal intensity
B1	1.5

Target: ScCyk3
Test: as above
Outline: as §1

Binder	SPOT peptide array binding signal intensity
B1	≤ 0

Target: ScFus1
Test: as above
Outline: as §1

Binder	SPOT peptide array binding signal intensity
B1	≤ 0

Target: ScHof1
Test: as above
Outline: as §1

Binder	SPOT peptide array binding signal intensity
B1	≤ 0

Target: ScHse1
Test: as above
Outline: as §1

Binder	SPOT peptide array binding signal intensity
B1	≤ 0

Target: ScLsb1
Test: as above
Outline: as §1

Binder	SPOT peptide array binding signal intensity
B1	≤ 0

Target: ScLsb2
Test: as above
Outline: as §1

Binder	SPOT peptide array binding signal intensity
B1	≤ 0

Target: ScLsb3
Test: as above
Outline: as §1

Binder	SPOT peptide array binding signal intensity
B1	≤ 0

Target: ScLsb4
Test: as above
Outline: as §1

Binder	SPOT peptide array binding signal intensity
B1	≤ 0

Target: ScMyo3
Test: as above
Outline: as §1

Binder	SPOT peptide array binding signal intensity
B1	2720

Target: ScMyo5
Test: as above
Outline: as §1

Binder	SPOT peptide array binding signal intensity
B1	3220

Target: ScNbp2
Test: as above
Outline: as §1

Binder	SPOT peptide array binding signal intensity
B1	≤ 0

Target: ScPex13
Test: as above
Outline: as §1

Binder	SPOT peptide array binding signal intensity
B1	≤ 0

Target: ScRvs167
Test: as above
Outline: as §1

Binder	SPOT peptide array binding signal intensity
B1	≤ 0

Target: ScSho1
Test: as above
Outline: as §1

Binder	SPOT peptide array binding signal intensity
B1	≤ 0

Target: ScSla1-D1-D2
Test: as above
Outline: as §1

Binder	SPOT peptide array binding signal intensity
B1	1

Target: ScSla1-D3
Test: as above
Outline: as §1

Binder	SPOT peptide array binding signal intensity
B1	7.5

Target: SpAbp1-D1
Test: as above
Outline: as §1

Binder	SPOT peptide array binding signal intensity
B1	≤ 0

Target: SpBbc1
Test: as above
Outline: as §1

Binder	SPOT peptide array binding signal intensity
B1	6

Target: SpBzz1-D1
Test: as above
Outline: as §1

Binder	SPOT peptide array binding signal intensity
B1	52.5

Target: SpBzz1-D2
Test: as above
Outline: as §1

Binder	SPOT peptide array binding signal intensity
B1	1.5

Target: SpCyk3
Test: as above
Outline: as §1

Binder	SPOT peptide array binding signal intensity
B1	≤ 0

Target: SpHof1
Test: as above
Outline: as §1

Binder	SPOT peptide array binding signal intensity
B1	≤ 0

Target: SpHof1-2
Test: as above
Outline: as §1

Binder	SPOT peptide array binding signal intensity
B1	≤ 0

Target: SpHof1-3
Test: as above
Outline: as §1

Binder	SPOT peptide array binding signal intensity
B1	≤ 0

Target: SpHse1
Test: as above
Outline: as §1

Binder	SPOT peptide array binding signal intensity
B1	7

Target: SpLsb1
Test: as above
Outline: as §1

Binder	SPOT peptide array binding signal intensity
B1	≤ 0

Target: SpLsb4
Test: as above
Outline: as §1

Binder	SPOT peptide array binding signal intensity
B1	≤ 0

Target: SpMyo1
Test: as above
Outline: as §1

Binder	SPOT peptide array binding signal intensity
B1	1220

Target: SpNbp2
Test: as above
Outline: as §1

Binder	SPOT peptide array binding signal intensity
B1	≤ 0

Target: SpPex13
Test: as above
Outline: as §1

Binder	SPOT peptide array binding signal intensity
B1	1

Target: SpRvs167
Test: as above
Outline: as §1

Binder	SPOT peptide array binding signal intensity
B1	3.5

Target: SpSla1-D1-D2
Test: as above
Outline: as §1

Binder	SPOT peptide array binding signal intensity
B1	≤ 0

Target: SpSla1-D3
Test: as above
Outline: as §1

Binder	SPOT peptide array binding signal intensity
B1	≤ 0
